Screens as filed in PubChem.
This is a sample that favours compounds with a hit; in the whole collection about 3.4% have one here.
MITF primary = blocks human microphthalmia-associated transcription factor. O75030. inhibition, % at 2.6 µM. AlphaScreen MITF homodimerization, bead proximity signal. 0.91% of 650,000 active; in the data active means inhibition above about 50%;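 further: 0% = vehicle wells with protein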
Target sequence (O75030 whole entry, looked up): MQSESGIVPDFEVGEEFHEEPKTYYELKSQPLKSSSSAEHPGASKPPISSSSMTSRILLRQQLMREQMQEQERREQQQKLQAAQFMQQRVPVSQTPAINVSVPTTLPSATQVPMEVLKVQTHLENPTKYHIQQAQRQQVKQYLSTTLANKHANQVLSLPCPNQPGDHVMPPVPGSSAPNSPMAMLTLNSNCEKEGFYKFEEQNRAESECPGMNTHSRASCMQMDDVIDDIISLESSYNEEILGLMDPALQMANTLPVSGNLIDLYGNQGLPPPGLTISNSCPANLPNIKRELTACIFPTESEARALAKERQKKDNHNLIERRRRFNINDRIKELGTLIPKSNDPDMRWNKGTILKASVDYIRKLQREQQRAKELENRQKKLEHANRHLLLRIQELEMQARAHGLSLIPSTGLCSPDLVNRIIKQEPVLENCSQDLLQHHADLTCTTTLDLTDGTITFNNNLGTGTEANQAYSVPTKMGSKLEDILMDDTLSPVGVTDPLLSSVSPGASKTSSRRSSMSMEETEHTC
GPR151 activ = human GPR151 activation; AID 1508602; activation, % at 11.2 µM; Q8TDV0; 1% of 650,000 active; PathHunter beta-arrestin GPR151 cells, luminescence; in the data active means activation above about 4.9%;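 further: 0% = median of compound wells and 100% = cells with positive control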
TEAD-YAP block = TEAD-YAP interaction inhibition; HEK-TIYL cells, TEAD-Gal4/YAP UAS-luciferase luminescence; AID 1259422; 1.4% of 640,000 active; inhibition, % at 9.12 µM; in the data active means inhibition above about 32%;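 further: 0% = median of test compound wells and 100% = reference inhibitor wells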
FBW7 act = human FBW7 E3 ligase activation, primary screen; 0.13% of 650,000 active; Q969H0; AID 1259310; AlphaScreen FBW7–phospho-cyclin E peptide binding, activator screen; normalized activity (activation), % at 26.1 µM; in the data active means normalized activity above about 1.9%;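 further: purified mutant Fbw7 with reduced substrate affinity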
Active calls of the source: *.

SMILES	MITF primary	GPR151 activ	TEAD-YAP block	FBW7 act
CC(=O)Nc1ccc(Nc2nc(-c3cccc(N)c3)nc3c2ncn3-c2ccccc2)cc1	24.8	0.0	40.7*	-0.1
O=C(O)CCCn1c(=O)oc2ccccc21	4.1	0.2	-2.0	1.6
c1ccc2c(-c3cc(NC4CC4)ncn3)csc2c1	12.7	-0.8	35.0*	0.5
COCCCN=C1NN=C(c2cc(C)n(Cc3ccco3)c2C)CS1	-1.6	0.7	46.2*	-0.1
O=c1c(-c2ccccc2)c(N2CCN(c3cccc(Cl)c3)CC2)c1=O	-10.4	0.4	0.6	-0.1
CNc1nc(-c2ccccc2O)nc(-c2ccccc2O)n1	3.4	-0.2	6.6	0.6
O=C(/C=C/c1ccc(O)c(O)c1)c1ccc(O[C@@H]2O[C@H](CO)[C@@H](O)[C@H](O)[C@H]2O)c(O)c1O	56.1*	3.1	2.1	-0.2
O=C(NCCOc1ccccc1)c1ccc2ccccc2n1	-13.8	-0.9	52.7*	-0.1
COC(=O)c1cccc(C(=O)N2CCCC(N3CCN(c4ccccc4)CC3)C2)c1 (centres undefined)	0.8	0.0	-9.4	-0.1
CCOC(=O)C1=C(C)NC2=C(C(=O)C(C(=O)OC)C(C)C2)C1c1ccc(OC)cc1 (centres undefined)	18.5	-0.3	-17.4	2.3*
COCCn1c(C)cc(C2=NNC(=Nc3ccc(C)cc3)SC2)c1C	-4.7	0.0	-2.8	-0.2
CC(C)(C)c1ccc(/C=C/C(=O)Nc2ccc(C(N)=O)cc2)cc1	10.8	-1.3	-8.6	0.1
COc1ccc(-c2c(Nc3cccc(SC)c3)c(=O)c2=O)cc1	14.6	0.6	61.0*	0.8
COc1ccc(S(=O)(=O)NC(C(C)C)C(C)C)cc1Cl	4.3	0.2	5.0	0.8
COc1ccc(NC(=O)CSc2nc3ccccc3nc2Cc2ccc(F)cc2)c(OC)c1	-6.8	-0.2	1.1	0.0
Clc1ccc(-c2cn3c4ccccc4nc3n2CCCNC2CCCCC2)cc1	-17.1	2.7	-12.6	3.1*
COc1cc(CN2CCN(S(=O)(=O)c3ccc(NC(C)=O)cc3)CC2)ccc1OCc1ccccc1	40.1	2.2	30.5	0.2
Cc1ccc(NC(=S)c2ccccn2)cc1	15.3	-9.0	50.7*	-0.5
Cc1ccc([N+](=O)[O-])c(OCCN2CCNCC2)c1	46.8	0.0	3.1	0.2
CCN(CC)c1ccc(/C=N/Nc2ncnc3nc[nH]c23)cc1	0.6	-3.2	75.7*	-0.2
Cc1ccc(N2CC(NS(=O)(=O)c3ccc4ccccc4c3)CC2=O)cc1 (centres undefined)	-1.9	2.5	6.7	-0.1
COc1ccc(OCCn2cc(C(=S)N3CCOCC3)c3ccccc32)cc1	2.6	0.6	32.2*	-0.2
Cc1cc(OCCCN2CCCCCC2)ccc1[N+](=O)[O-]	45.5	-0.6	-0.7	0.1
COc1ccc([N+](=O)[O-])cc1-c1[nH]c(-c2cc(OC)c(OC)c(OC)c2)nc1-c1ccccc1	6.5	0.4	-10.3	0.1
Cc1ccc(Nc2nnc(SCC(=O)N3CCOCC3)s2)cc1	3.6	-1.6	-5.9	-0.1
SMILES	MITF primary	GPR151 activ	TEAD-YAP block	FBW7 act
COc1ccc(N2CCN(C(CNS(=O)(=O)c3ccc(Cl)cc3)c3ccco3)CC2)cc1 (centres undefined)	18.9	-1.6	5.6	0.5
CN(C)c1ccc(C(=O)Nc2ccccc2F)cc1	-4.5	-8.9	74.5*	0.2
c1ccc(OCCNc2nc(Nc3ccncn3)nc3nc[nH]c23)cc1	-0.1	0.4	11.8	32.8*
CCN1/C(=C/c2ccc3cc(C)ccc3[n+]2CC)Sc2c(C)cc(C)cc21	5.5	0.2	72.5*	-0.1
CC(=O)c1ccc(N2CCN(CC(=O)NCc3cccs3)CC2)cc1	10.1	0.0	11.1	0.1
CCN(c1ccccc1)c1nc2nonc2n2c(C)nnc12	-3.4	-0.1	-9.6	-0.1
Cc1ccc(-c2csc(NC(=O)c3ccc(S(=O)(=O)N(C)C)cc3)n2)c(C)c1	2.7	2.6	35.3*	0.1
COc1cc(NS(=O)(=O)c2ccc(Cl)cc2)c(OC)cc1Br	20.7	0.1	33.5*	-0.1
C(=N\Nc1nnnn1-c1cccc2ccccc12)/c1ccncc1	-2.1	0.5	0.9	0.0
COc1ccc(-c2nc3c(NCCCN4CCCC4=O)ncnc3n2C(C)C)cn1	-1.4	-0.1	-2.2	-0.1
CCc1c(C)nc(NC2CCN(CC(=O)Nc3cccc(OC)c3)CC2)[nH]c1=O	12.5	-0.9	2.7	0.0
COC(=O)C1Cc2ccccc2CN1Cc1c(C)n(C)n(-c2ccccc2)c1=O (centres undefined)	6.2	-1.8	5.7	0.5
Cc1ccc(CNC(=O)CN(Cc2ccccc2)S(=O)(=O)c2ccccc2)cc1	11.7	-0.5	5.0	0.2
COc1ccc(NC(=O)c2cc(C(C)C)n(-c3nc4ccccc4s3)n2)c(OC)c1	-5.0	-1.6	63.5*	0.1
COc1ccccc1C(=O)Nc1ccc2nc(SCC(=O)NCCOc3ccccc3)sc2c1	-1.6	0.5	52.8*	0.0
CCOc1ccccc1NC(=O)/C=C/c1ccc(OC)cc1	0.2	-1.1	10.1	-0.1
COc1ccccc1N1C(=O)NC(=O)/C(=C\c2ccc(O)c(O)c2)C1=O	56.0*	-0.7	-2.9	-0.2
O=C(Cn1nnnc1CN1CCCCCC1)N1CCC(c2ccccc2Cl)C1 (centres undefined)	-1.3	-0.7	0.0	-0.1
C[C@@H](Nc1nc(-c2cccc3cccnc23)cnc1N)c1ccccc1	5.7	-0.5	16.0	0.1
CC1=CC2=NC(=O)/C(=C\c3cc(C)n(-c4cc(C)cc(C)c4)c3C)C(=N)N2O1	4.3	0.7	55.0*	0.0
COc1cc(NC(=O)Cn2c3ccccc3c(=O)c3ccccc32)cc(OC)c1OC	5.9	-0.4	0.1	0.1
CCC[C@@H]1NC(=O)[C@H]2CN(C(=O)c3cccc(OC)c3)CCN2C1=O	7.6	0.3	2.7	-0.3
Cc1ccc2nc(Nc3ccc(C(=O)N4CCN(c5ccccc5)CC4)cc3)nc(-c3ccccc3)c2c1	-4.5	1.0	1.5	0.0
N#C/C(=C\c1ccc(Cl)c([N+](=O)[O-])c1)c1nn(CCO)c(N)c1C#N	8.4	-0.5	1.0	0.2
CC1(C)N(O)C(=O)CN1C(=O)c1ccccc1	3.5	1.7	7.0	0.1
O=C(O)c1ccc2nc(-c3ccccc3)sc2c1	19.1	-4.8	-13.1	0.2
NS(=O)(=O)c1ccc(CCNC(=O)c2ccccc2Cl)cc1	-5.8	0.8	2.4	-0.2
O=c1c(Cl)c(Cl)cnn1C12CC3CC(CC(C3)C1)C2	4.3	0.1	78.4*	0.1
CN1CCN(c2ccnc3c(-c4ccc(O)cc4)cnn23)CC1	77.5*	0.2	43.5*	-0.6
